Test results: PubChem BioAssay AID1745848 (National Center for Advancing Translational Sciences (NCATS), 2022)
The whole screen tested about 2,100 compounds, of which about 940 (45%) were called active. Another 48% or so got no clear call; they are omitted. Calls come from the whole dose curve; as a rule, active = well fitted inhibition curve with a large enough effect; inconclusive = small, poorly fitted or top-dose-only effect; inactive = no such curve, though single readings can be large or run the other way. The set was probably picked from earlier hits. Some of the results follow.

Experiment: Confirmatory qHTS for Inhibitors of ATXN expression; note: nearly all actives have a fitted effect of over 65% in size;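 for activity change, negative = inhibition: 0% = DMSO vehicle wells and -100% = medium-only wells without cells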
Conditions: ATXN2-luciferase reporter cells, luminescence, 24 h; series mostly up to 11.5 µM; activity change, negative = inhibition: at the top concentration
Outline: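 A titration, incubated 24 h with reporter cells expressing ATXN2-luciferase. Luminescence (SteadyGlo) gives ATXN2 expression, multiplexed GF-AFC fluorescence gives viability; normalised to DMSO and medium-only wells.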
Potency is the fitted concentration of half-maximal effect.

Compound | Potency | activity change, negative = inhibition
Clc1ccc2c(NCc3ccccc3)ccnc2c1 | 15.8 µM (active) | –
Cc1cnc(C(=O)NNC(=O)c2ccc(Br)cc2)cn1 | 25.1 µM (active) | –
O=C(O)CCn1cc(/C=C/C(=O)c2ccc(Cl)cc2)c(-c2ccc(Br)cc2)n1 | 25.1 µM (active) | –
CC(C)(C)NCC(=Cc1ccccc1)C(=O)c1ccccc1 | 1.41 µM (active) | –
CN(C)CCNc1cccc2sc3ccc(O)cc3c(=O)c12 | 28.2 µM (active) | –
O=C1CCCC(O)=C1C=NCc1ccccc1 | – | 19.3% (inactive)
O=C(N/N=C/c1c(O)ccc2ccccc12)c1cccc(C(F)(F)F)c1 | 1 µM (active) | –
OC(c1ccccc1)(c1nc(/C=C/c2ccc(C(F)(F)F)cc2)cs1)C(F)(F)F (configuration not stated) | 35.5 µM (active) | –
CC1(C)Cc2c(c(N3CCOCC3)nc3sc4c(NN)ncnc4c23)CS1 | 8.91 µM (active) | –
Cc1cccc(NC(=O)c2cc(-c3ccccn3)nc3ccccc23)c1C | 17.8 µM (active) | –
Cc1cc(SCC(=O)N/N=C/c2ccc(O)cc2O)nc2ccccc12 | 11.2 µM (active) | –
CCSc1nc2ccccc2n1C(=O)/C=C\c1ccc(OC)c(OC)c1 | 8.91 µM (active) | –
CCCCCc1ccc(OCCC[n+]2ccccc2)c(CCCCC)c1 | 14.1 µM (active) | –
CN(CC(=O)Nc1cccc(F)c1)CC(=O)Nc1cccc2ccccc12 | – | -23.6% [at 57.5 µM] (inactive)
O=C(NCc1ccco1)c1ccc(-c2cccc(Cl)c2)o1 | – | 40.1% [at 57.5 µM] (inactive)
CC1=C(CC[C@@H](C)CO)OC2CC3C4CCC5CC(O)CCC5(C)C4CC(=O)C3(C)C12 (some centres not stated) | 3.16 µM (active) | –
Cc1ccc(N2CC(C(=O)Nc3nccs3)CC2=O)cc1Cl (configuration not stated) | 2.24 µM (active) | –
COc1ccc(Cl)cc1C(Nc1cccnc1)c1ccc2cccnc2c1O (configuration not stated) | 12.6 µM (active) | –
CCn1c2ccccc2c2cc(/C=N/NC(=O)c3ccccc3)ccc21 | 3.16 µM (active) | –
CCCc1nc2c(c(=O)c3ccccc3n2C)c(=O)n1C1CCCCCC1 | 14.1 µM (active) | –
O=C(Nc1nc(-c2ccc(F)c(F)c2)cs1)Nc1ccc(F)cc1F | 1.41 µM (active) | –
CC(=NNC(=O)c1ccncc1)c1ccc2ccccc2c1O | 1.12 µM (active) | –
CC(C)(C)c1ccc(OCCCC(=O)NNC(=O)c2ccccc2O)cc1 | 25.1 µM (active) | –
O=C(N/N=C/c1ccccc1O)C1CC(=O)N(c2ccc(Cl)cc2)C1 (configuration not stated) | 1.41 µM (active) | –

Compound | Potency | activity change, negative = inhibition
Cc1ccc(C(NC(=O)C2CCN(Cc3ccc(Cl)c(Cl)c3)CC2)c2ccccn2)cc1 (configuration not stated) | 28.2 µM (active) | –
COc1ccc(-c2oc3c(OC)c(OC)c(OC)c(O)c3c(=O)c2OC)cc1OC | 10 µM (active) | –
CN(C)CCNC(=O)c1ccc(Cl)c2cc3ccccc3nc12 | 6.31 µM (active) | –
CCC(=O)NC(c1cc(Cl)c2cccnc2c1O)C(C)C (configuration not stated) | 2.82 µM (active) | –
CCc1cc(-c2nnn(CCC3COCCO3)c2CC)ccc1-c1cn(CCc2c[nH]c3ccccc23)nn1 (configuration not stated) | 8.91 µM (active) | –
Cc1cc(C)n(-c2nc(Nc3ccccc3C(F)(F)F)nc(-n3nc(C)cc3C)n2)n1 | 3.16 µM (active) | –
Cc1ccc(C)c(NC(=O)c2ccccc2NS(=O)(=O)c2cc([N+](=O)[O-])ccc2C)c1 | 2.51 µM (active) | –
NC(Cc1ccc(Cl)cc1)c1csc(NC(=O)Nc2ccccc2-c2ccccc2)n1 (configuration not stated) | 3.16 µM (active) | –
N#Cc1c(Oc2ccc3ccccc3c2)sc(C(=O)c2ccccc2)c1N | 14.1 µM (active) | –
CCCCOc1ccccc1NC(=O)Cn1c(-c2nonc2N)nc2ccccc21 | 3.98 µM (active) | –
CCCCCCc1cc2cc(C(=O)Nc3ccccc3)c(=O)oc2cc1O | 0.794 µM (active) | –
COc1ccc([C@@]2(C(C)C)ON(c3ccccc3C(F)(F)F)C2=O)cc1 | – | -15.7% (inactive)
CC(=NNC(=O)c1ccncc1)c1ccc(O)cc1O | 12.6 µM (active) | –
Cc1ccc(C(C)C)c(OCc2ccc(C(=O)N/N=C/c3ccc(O)cc3O)cc2)c1 | 1.58 µM (active) | –
COc1ccccc1OCCN1CSC(=S)N(C)C1 | 17.8 µM (active) | –
O=C(N/N=C/c1ccc([N+](=O)[O-])s1)c1ccccc1Br | 14.1 µM (active) | –
Cc1ncc(CO)c(/C=N/Nc2ccc(C(F)(F)F)cn2)c1O | 3.55 µM (active) | –
Cc1ccccc1N=Nc1ccc(O)c2ncccc12 | 1.41 µM (active) | –
CC(C)[C@@H]1CC[C@@H](C)C[C@H]1OC(=O)C[n+]1cc(-c2ccc(Cl)cc2)n2c1CCCCC2 | 15.8 µM (active) | –
CCCOc1ccc(C(=O)C(CN2CCOCC2)c2ccccc2)cc1 (configuration not stated) | 25.1 µM (active) | –
CC1CCN(Cc2c(C(=O)N/N=C/c3cc(Cl)ccc3O)nnn2-c2nonc2N)CC1 | 3.55 µM (active) | –
C=CCn1cnc2c(c1=O)c1nc3ccccc3nc1n2/N=C/c1cc(OC)c(OC)c(OC)c1 | 14.1 µM (active) | –
CCC(C)(C)c1ccc(OCCCC[n+]2ccccc2)c(C(C)(C)CC)c1 | 3.16 µM (active) | –
